Tau fibril FP – qHTS for Inhibitors of Tau Fibril Formation, Fluorescence Polarization; K18 P301L tau heparin fibrillization, Alexa594 FP, 6 h; AID 1468, 2008; Potency, µM (top dose mostly 57.7 µM), hits mostly inhibitors; 280,000 compounds, 0.39% hits; note: nearly all actives have a fitted effect of over 55% in size
Target sequence (P10636 561-689 P618L limits assumed): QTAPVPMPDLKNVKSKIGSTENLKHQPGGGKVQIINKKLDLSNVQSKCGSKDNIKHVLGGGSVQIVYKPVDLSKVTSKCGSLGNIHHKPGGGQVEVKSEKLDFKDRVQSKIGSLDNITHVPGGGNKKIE
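Human K18 P301L fragment (15 uM unlabeled plus 0.24 uM Alexa 594-labeled) in 100 mM sodium acetate pH 7 with compound, aggregation induced by 20 uM heparin for 6 hr at 37 C. ThT (30 uM) added for 1 hr, then Alexa 594 FP read.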
RGS12 GoLoco inh – qHTS Assay for Inhibitors of RGS12 GoLoco Motif Activity (Red Fluorophore). Guanine nucleotide-binding protein G(i) subunit alpha-1 (Homo sapiens), P63096. 230,000 compounds, 0.44% hits. Potency, µM (titrated, usually from 61.6 µM), most hits filed as inhibitors. Gai1:RGS12 GoLoco peptide FP, rhodamine, 10 min; active = well fitted inhibition curve with a large enough effect, not every such curve was filed as active; inactive = no such curve, though single readings can be large or run the other way; note: nearly all actives have a fitted effect of over 30% in size
Target sequence (P63096 whole entry, looked up): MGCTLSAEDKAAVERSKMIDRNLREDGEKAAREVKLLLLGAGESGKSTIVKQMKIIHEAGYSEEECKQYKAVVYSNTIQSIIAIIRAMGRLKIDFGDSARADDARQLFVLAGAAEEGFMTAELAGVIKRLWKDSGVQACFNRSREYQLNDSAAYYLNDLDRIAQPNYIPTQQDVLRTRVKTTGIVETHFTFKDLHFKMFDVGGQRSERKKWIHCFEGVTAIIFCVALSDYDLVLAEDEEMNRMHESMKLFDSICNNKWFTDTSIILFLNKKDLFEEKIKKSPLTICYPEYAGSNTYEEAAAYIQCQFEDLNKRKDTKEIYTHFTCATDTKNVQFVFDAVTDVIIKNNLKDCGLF
Tau fluor counter – Counterscreen qHTS for Inhibitors of Tau Fibril Formation, Fluorescence Polarization | 280,000 compounds, 0.93% hits | Potency, µM (titrated, usually from 57.7 µM) | tau K18 P301L Alexa594 fluorescence, heparin fibrillization; note: nearly all actives have a fitted effect of over 55% in size
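Human K18 P301L tau (15 uM unlabeled plus 0.24 uM Alexa 594-labeled, final) in 100 mM sodium acetate pH 7 was mixed with compound and 20 uM heparin and incubated 6 hr at 37 C.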
Tau ThT inhib – qHTS for Inhibitors of Tau Fibril Formation, Thioflavin T Binding. recombinant tau K18 P301L (four-repeat tau fragment), heparin-induced fibrillization, ThT fluorescence. Potency, µM (top dose mostly 57.4 µM), actives largely listed as inhibitors. 270,000 compounds, 2.1% hits. AID 1460, 2008; note: nearly all actives have a fitted effect of over 55% in size
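In this qHTS, human K18 P301L tau is incubated with compound and heparin for 6 hr at 37 C, and Thioflavin T fluorescence then reports fibril load.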
JMJD2E inh – qHTS Assay for Inhibitors of Human Jumonji Domain Containing 2E (JMJD2E). JMJD2E catalytic domain, FDH-coupled NADH fluorescence (FDH is formaldehyde dehydrogenase). 230,000 compounds, 1.6% hits. Potency, µM (series often up to 57.1 µM), hits mostly inhibitors; active = well fitted inhibition curve with a large enough effect, not every such curve was filed as active; inconclusive = small, poorly fitted or top-dose-only effect, or another doubt; inactive = no such curve, though single readings can be large or run the other way; note: nearly all actives have a fitted effect of over 50% in size
A number is an active result; 0 = inactive; ? = inconclusive; - = not tested or not shown; ! = not confirmed by another sample; [ ] = remark or other dose. This is a sample that favours compounds with a hit; in the whole collection about 3.4% have one here. Unless noted, calls come from the whole dose curve; as a rule, active = well fitted curve in the direction sought with a large enough effect; inconclusive = small, poorly fitted or top-dose-only effect, or another doubt; inactive = no such curve, though single readings can be large; an effect the other way counts as inactive or inconclusive.

SMILES	Tau fibril FP	RGS12 GoLoco inh	Tau fluor counter	Tau ThT inhib	JMJD2E inh
CC1=NN(c2ccccc2)C(=O)/C1=C/c1c(O)n(-c2ccc(F)c(Cl)c2)[nH]c1=O	?	0	?	5.01µM	0
NN1C(=O)/C(=C\c2ccco2)SC1=S	?	0	?	32µM	?
COc1ccc(N2C(=O)C(Cl)=C(N3CCCC(C)C3)C2=O)cc1 (stereo not drawn)	28.2µM	0	?	15.8µM	0
Cc1cc(NC(=O)c2ccc([N+](=O)[O-])o2)ccc1NC(=O)c1ccco1	0	0	0	14µM	0
COc1cccc(NC(=S)N(CCc2c(C)[nH]c3ccc(C)cc23)Cc2cccs2)c1	0	0	0	0	0
CC(C)(C)c1cc[n+](C2=C([O-])c3ccccc3C(=O)/C2=N\S(=O)(=O)c2cccs2)cc1	0	0	?	17.8µM	?
COCCCNC(=O)Cn1c(=O)n(-c2cccc(C)c2)c(=O)c2c1c1cc(C)ccc1n2C	0	-	0	0	-
COc1cc(C(=O)NCC(c2ccc3c(c2)OCO3)N2CCOCC2)cc(OC)c1OC (stereo not drawn)	0	-	0	0	-
Cn1cnc([N+](=O)[O-])c1Sc1nc2ccccc2[nH]1	0	0	0	?	0
O=C(Nc1ccc(S(=O)(=O)N(Cc2ccccc2)c2ccccc2)cc1)c1ccc(F)cc1	10µM	-	?	0	-
Cc1ccc(S(=O)(=O)N2CCc3cc(C(=O)Nc4c(F)cccc4F)ccc32)cc1	0	-	0	0	-
O=C(CCCn1c(=O)c2cccn2c2ccccc21)Nc1cc(C(F)(F)F)ccc1Cl	0	-	0	0	-
Cc1cc(C)c(S(=O)(=O)NCC(c2ccco2)N2CCN(c3ccccc3)CC2)c(C)c1 (stereo not drawn)	0	-	0	?	-
CCc1nc(Oc2cccc(F)c2)c2oc3ccccc3c2n1	0	-	0	0	-
NNc1nc2c(F)cc(F)cc2s1	0	0	?	12.6µM	0
COc1ccc(NC(=O)c2c(NCc3sccc3C)sc3c2CCCCC3)c(OC)c1	?	-	?	28µM	-
O=C(CS)Nc1ccc2ccccc2c1	?	0	?	25.1µM	0
CCCCn1cnc2cc(NCc3ccncc3)ccc21	0	0	0	0	?
O=[N+]([O-])c1cc(C(F)(F)F)ccc1NCCc1c[nH]c2ccc(O)cc12	0	0	28µM[quencher]	18µM	0
COc1ccc(-n2ncc3c(NC4CCCC4)ncnc32)cc1	0	-	0	0	-
N#C/C(=C\C1=C(N2CCOCC2)C(=C\c2ccc(Cl)cc2)/CC1)C(=O)Nc1ccccc1F	?	0	0	?	0
CCc1ccc(CNC(=O)c2ccc(-n3c(C)cc4c3CCC(C)C4)cc2)cc1 (stereo not drawn)	0	-	0	?	-
Cc1nn(-c2ccccc2)c2c1N(CC(=O)N1CCN(c3ccc(F)cc3)CC1)C(=O)CS2	0	-	0	0	-
COc1ccc(NC(=O)Nc2ccc(N3CCOCC3)c3nonc23)c(OC)c1	0	0	0	?	0
CCN1CCc2nc3sc(C(=O)c4ccc(F)cc4)c(N)c3cc2C1	0	-	0	?	-
SMILES	Tau fibril FP	RGS12 GoLoco inh	Tau fluor counter	Tau ThT inhib	JMJD2E inh
COc1cccc(-c2csc(-c3c(N)c(C(=O)c4ccccc4)n4ccccc34)n2)c1	0	-	?	?	-
CCOC(=O)c1c(C)sc(-c2c(-c3ccc(OC)c(F)c3)[nH]c3c2c(=O)[nH]c(=O)n3C)c1O	0	-	12.6µM[quencher]	?	-
COc1cccc(C(=O)Nc2ccc(S(=O)(=O)N(Cc3ccccc3)c3ccccc3)cc2)c1	10µM	-	?	0	-
CN(C)c1ccc(NC(=O)c2cn(-c3ccccc3)nc2-c2cccs2)cc1	0	0	8.9µM[quencher]	?	0
CC(C)C(C(=O)O)N1C(=O)/C(=C/C=C/c2ccco2)SC1=S (stereo not drawn)	25µM	0	?	13µM	?
Cc1ccccc1OCC(=O)Nc1nnc(S(=O)(=O)N2CCCCCC2)s1	0	-	0	3.16µM	-
O=c1oc2ccccc2cc1-c1nc2c(s1)CCc1ccccc1-2	0	0	0	0	0
COCCCN1CCc2nc(SCC(=O)Nc3ccc(C)c(Cl)c3)[nH]c(=O)c2C1	0	-	0	0	-
O=S(=O)(Nc1ccc(-c2ccc(N3CCCC3)nn2)cc1)c1ccc(Br)cc1	?	-	?	0	-
CC/C(=C(\c1ccccc1)c1ccc(OCCN(C)C)cc1)c1ccccc1	0	0	0	?	20µM!
CCOC(=O)c1cc(NC(=O)c2ccccc2)c(=O)oc1C(F)(F)F	0	0	0	0	0
O=[N+]([O-])c1cccc(S(=O)(=O)Nc2nc3ccccc3nc2Nc2cccc(S(=O)(=O)N3CCCCC3)c2)c1	0	0	?	16µM	0
CSc1cccc(NC(=O)C2CCCN(C(=O)c3cnn(-c4ccc(F)cc4)c3-n3cccc3)C2)c1 (stereo not drawn)	0	-	?	0	-
Cc1cc(-c2ccco2)n(-c2ccccc2)n1	?	0	0	32µM	?
O=[N+]([O-])c1ccc(/C=N/Nc2nc(-c3ccccc3)c3cc(Br)ccc3n2)o1	0	0	0	2.82µM	0
COc1ccc(NC(=O)c2cc(-c3ccc(F)cc3)no2)cc1OC	0	-	?	0	-
CCOC(=O)c1ccc(NC(=O)CSc2nnc(CNc3ccc(OC)cc3)n2C)cc1	?	0	0	14µM	?
O=C(C[n+]1ccc(C(=O)N/N=C/c2ccc(Cl)cc2Cl)cc1)c1ccccc1	0	0	?	15.8µM	0
Cc1ccccc1-c1ccnc2[nH]n(-c3ccccc3)c(=O)c12	0	-	0	?	-
CS(=O)(=O)Nc1cccc(-c2nc(Nc3ccncc3)c3ccccc3n2)c1	-	0	-	-	-
COc1ccccc1NC(=O)Cc1csc(NC(=S)Nc2ccc(C)cc2)n1	?	0	13µM[quencher]	0	0
CCN1CCN(c2csc3ccc(Cl)cc3c2=O)CC1	0	-	0	?	-
CCOc1ccc(NC(=O)c2cnn3c2NC(c2cccc(OC)c2)=CC3c2ccccc2)cc1 (stereo not drawn)	0	-	0	0	-
Oc1ccc(Br)cc1-c1cc(-c2ccccc2)n[nH]1	?	0	?	0	?
CC1CCN(c2ncnc3c2cnn3-c2ccc(F)cc2)CC1	0	-	0	?	-
SMILES	Tau fibril FP	RGS12 GoLoco inh	Tau fluor counter	Tau ThT inhib	JMJD2E inh
CC(=O)Oc1cc2cccc(OC(C)=O)c(=O)c2c(OC(C)=O)c1OC(C)=O	15.8µM	0	8.91µM[quencher]	3.55µM	11.2µM
Cc1ccc(-c2nc3cc(NC(=O)C(C)C)ccc3o2)cc1	0	0	0	0	0
C=CCCC(=O)Nc1nc(C)c(-c2csc(Nc3ccccc3OC)n2)s1	?	0	12.6µM[quencher]	7.08µM	?
O=c1c(-c2ccccc2)nc2cnc(N3CCNCC3)nc2n1C1CC1	-	0	-	-	-
COc1cc(/C=C/c2ccc(O)cc2)cc(OC)c1	0	0	16µM[quencher]	?	?
COc1ccc(N=C(NN)c2ccc3ccccc3n2)cc1	0	0	0	16µM	?
CCN(Cc1ccncc1)Cc1c(O)ccc2cc(Br)ccc12	0	0	?	?	7.08µM
